Measured values reported in PubChem BioAssay (EPA / NIEHS).
Where “and” joins values, the source holds several entries; their conditions need not be identical. Identical values can stand only once. Records with an inconclusive call do not appear. Some compounds were tested as several samples or in several runs, with calls that do not always agree. Calls of active or inactive are those of the source. Rule for the calls, unless noted: active = hit-call score of the fitted dose curve at least 0.9, where 1 is the maximum; inconclusive = response in the unintended direction; inactive = score below 0.9.

Columns and labels:
[1] = biological target: Estrogen receptor (Homo sapiens) (UniProt P03372); assay: OT_ERa_GFPERaERE_0480: Odyssey Thera (OT) 8-hour HeLa Transcription Induction Assay for Estrogen Receptor (AID 2283381; active = hit-call score of the fitted dose curve at least 0.9, where 1 is the maximum; inactive = score below 0.9)
Outline: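 Cells (HeLa) receive compound; after 8 h, reporter fluorescence is imaged and quantified by high-content analysis. Gain-of-signal relative to DMSO gives the endpoint.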

[2] = biological target: Estrogen receptor (Homo sapiens) (UniProt P03372); assay: OT_ERa_GFPERaERE_0120: Odyssey Thera (OT) 2-hour HeLa Transcription Induction Assay for Estrogen Receptor (AID 2283382)
Outline: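 Measures ESR1 pathway reporter gain-of-signal in HeLa cells after a 2-hour treatment, detected as fluorescent protein induction by microscopy, DMSO as baseline.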

[3] = biological target: Retinoic acid receptor RXR-alpha (Homo sapiens) (UniProt P19793); assay: OT_NURR1_NURR1RXRa_0480: Odyssey Thera (OT) 8-hour HEK293T Protein Complementation Assay for Nurr1/retinoid X receptor (RXR) (AID 2283385)
Outline: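 Compounds are applied to HEK293T cells carrying Nurr1 and RXRα linked to reporter fragments. After 8 h, fluorescence intensity reports heterodimer formation, with DMSO as baseline.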

[4] = biological target: Peroxisome proliferator-activated receptor gamma (Homo sapiens) (UniProt P37231); assay: OT_PPARg_PPARgSRC1_0480: Odyssey Thera (OT) 8-hour Protein-Complementation Assay for Peroxisome Proliferator-activated Receptor Gamma / SRC-1 Co-activator (AID 2283387)
Outline: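 Read-out: 488 nm N/C fluorescence ratio from complemented Venus YFP fragments, ≥350 cells per image, gain-of-signal fitted against DMSO baseline. Fusions of PPARg/SRC-1 with IFP1/IFP2 expressed transiently in HEK293T; compounds applied 8 h.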

[5] = biological target: Peroxisome proliferator-activated receptor gamma (Homo sapiens) (UniProt P37231); assay: OT_PPARg_PPARgSRC1_1440: Odyssey Thera (OT) 24-hour Protein-Complementation Assay for Peroxisome Proliferator-activated Receptor Gamma/ SRC-1 Co-activator (AID 2283388)
Outline: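 HEK293T transiently transfected with PPARg/SRC-1 split-Venus YFP fusions 48 h before dosing, then treated 24 h at 37C. Fixed cells imaged; nuclear/cytoplasmic 488 nm fluorescence ratio, gain of signal versus DMSO.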

[6] = biological target: Estrogen receptor beta (Homo sapiens) (UniProt Q92731); assay: OT_ER_ERbERb_1440: Odyssey Thera (OT) 24-hour HEK293T Protein-Complementation Assay for Estrogen Receptor-beta/-beta Homodimer (AID 2283380);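 note: scored as signal increase over DMSO baseline for both agonists and antagonists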
Outline: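 HEK293T cells stably expressing ER beta LBD (aa 310-547) homodimer fragment-complementation reporter, dosed 24 h. Cells formaldehyde-fixed, Draq5-stained; gain in nuclear (agonist) or nuclear plus cytoplasmic (antagonist) fluorescence versus DMSO read by laser scanning cytometry.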

[7] = biological target: Retinoic acid receptor RXR-alpha (Homo sapiens) (UniProt P19793); assay: OT_NURR1_NURR1RXRa_1440: Odyssey Thera (OT) 24-hour HEK293T Protein Complementation Assay for Nurr1/retinoid X receptor (RXR) (AID 2283386)
Outline: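 Measured as fluorescence from a reconstituted split reporter, this 24 h HEK293T complementation assay scores compound-induced gain of Nurr1/RXRα association relative to DMSO.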

[8] = biological target: Bile acid receptor (Homo sapiens) (UniProt Q96RI1); assay: OT_FXR_FXRSRC1_0480: Odyssey Thera (OT) 8-hour HEK293T Protein-Complementation Assay for Farnesoid X receptor/SRC-1 Co-activator (AID 2283383)
Outline: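 Co-activator recruitment to FXR was measured in living HEK293T cells, where interaction of the two fused partners restored an active fluorescent reporter. Signal gain after 8 h treatment was referenced to DMSO.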

[9] = biological target: Bile acid receptor (Homo sapiens) (UniProt Q96RI1); assay: OT_FXR_FXRSRC1_1440: Odyssey Thera (OT) 24-hour HEK293T Protein-Complementation Assay for Farnesoid X receptor/SRC-1 Co-activator (AID 2283384)
Outline: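 Cell-based binding reporter: interaction of FXR with SRC-1 brings reporter fragments together, giving a fluorescence signal read 24 h after dosing of HEK293T cells.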

Measured: AC50

Sequence of Estrogen receptor beta (Homo sapiens) (Q92731 whole entry, looked up, the tested form may be a part): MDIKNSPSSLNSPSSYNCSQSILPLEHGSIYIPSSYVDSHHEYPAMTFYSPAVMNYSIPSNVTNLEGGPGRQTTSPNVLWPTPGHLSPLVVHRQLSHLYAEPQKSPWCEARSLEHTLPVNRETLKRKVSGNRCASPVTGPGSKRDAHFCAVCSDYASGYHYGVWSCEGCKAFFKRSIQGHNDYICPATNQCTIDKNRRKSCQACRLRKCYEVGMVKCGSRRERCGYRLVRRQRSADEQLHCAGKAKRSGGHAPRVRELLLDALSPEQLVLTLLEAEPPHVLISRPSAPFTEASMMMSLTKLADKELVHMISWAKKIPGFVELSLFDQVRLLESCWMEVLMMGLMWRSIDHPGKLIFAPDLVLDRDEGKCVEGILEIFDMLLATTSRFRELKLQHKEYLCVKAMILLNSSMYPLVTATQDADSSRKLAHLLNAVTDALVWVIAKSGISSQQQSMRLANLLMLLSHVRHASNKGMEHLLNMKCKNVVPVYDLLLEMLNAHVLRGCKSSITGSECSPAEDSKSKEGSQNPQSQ
Sequence of Peroxisome proliferator-activated receptor gamma (Homo sapiens) (P37231 whole entry, looked up, the tested form may be a part): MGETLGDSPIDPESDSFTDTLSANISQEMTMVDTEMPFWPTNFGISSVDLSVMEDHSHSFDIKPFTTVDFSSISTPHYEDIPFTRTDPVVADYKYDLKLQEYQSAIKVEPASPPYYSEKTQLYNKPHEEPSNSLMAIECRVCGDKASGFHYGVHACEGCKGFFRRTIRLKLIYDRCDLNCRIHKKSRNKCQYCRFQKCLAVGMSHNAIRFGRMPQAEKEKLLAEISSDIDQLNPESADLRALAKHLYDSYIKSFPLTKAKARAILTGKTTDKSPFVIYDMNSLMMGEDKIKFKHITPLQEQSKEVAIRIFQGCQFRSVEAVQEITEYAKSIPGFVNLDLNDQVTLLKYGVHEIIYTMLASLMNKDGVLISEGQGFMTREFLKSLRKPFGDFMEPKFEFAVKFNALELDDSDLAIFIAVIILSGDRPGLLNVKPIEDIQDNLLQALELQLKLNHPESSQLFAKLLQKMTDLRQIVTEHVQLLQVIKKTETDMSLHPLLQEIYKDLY
Sequence of Bile acid receptor (Homo sapiens) (Q96RI1 whole entry, looked up, the tested form may be a part): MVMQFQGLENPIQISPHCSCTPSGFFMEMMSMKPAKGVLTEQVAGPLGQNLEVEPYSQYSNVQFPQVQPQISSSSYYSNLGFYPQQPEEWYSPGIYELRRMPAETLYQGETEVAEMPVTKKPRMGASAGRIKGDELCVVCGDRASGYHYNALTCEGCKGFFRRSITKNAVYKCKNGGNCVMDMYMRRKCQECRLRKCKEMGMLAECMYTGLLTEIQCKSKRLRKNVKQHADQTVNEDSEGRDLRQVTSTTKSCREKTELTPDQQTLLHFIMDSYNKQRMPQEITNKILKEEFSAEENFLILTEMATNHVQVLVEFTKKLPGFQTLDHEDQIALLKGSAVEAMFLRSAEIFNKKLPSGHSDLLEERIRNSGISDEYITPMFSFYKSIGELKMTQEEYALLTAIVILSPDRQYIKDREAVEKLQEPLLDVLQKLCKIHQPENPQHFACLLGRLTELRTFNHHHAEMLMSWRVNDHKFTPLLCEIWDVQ
Sequence of Estrogen receptor (Homo sapiens) (P03372 whole entry, looked up): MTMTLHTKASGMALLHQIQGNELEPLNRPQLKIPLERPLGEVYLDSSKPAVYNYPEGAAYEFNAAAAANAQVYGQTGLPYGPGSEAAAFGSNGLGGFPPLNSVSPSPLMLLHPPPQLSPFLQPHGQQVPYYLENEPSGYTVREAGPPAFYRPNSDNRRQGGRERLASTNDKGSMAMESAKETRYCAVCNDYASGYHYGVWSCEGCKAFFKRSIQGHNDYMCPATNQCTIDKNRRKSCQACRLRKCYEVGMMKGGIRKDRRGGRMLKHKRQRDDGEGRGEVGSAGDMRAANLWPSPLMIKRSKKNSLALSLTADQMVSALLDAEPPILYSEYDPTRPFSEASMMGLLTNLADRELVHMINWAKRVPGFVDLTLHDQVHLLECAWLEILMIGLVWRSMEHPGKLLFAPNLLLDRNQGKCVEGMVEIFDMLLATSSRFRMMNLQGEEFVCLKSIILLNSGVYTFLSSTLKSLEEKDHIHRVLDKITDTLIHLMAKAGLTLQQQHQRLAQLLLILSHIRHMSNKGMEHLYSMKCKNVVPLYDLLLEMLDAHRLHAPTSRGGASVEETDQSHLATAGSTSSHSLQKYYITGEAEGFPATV
Sequence of Retinoic acid receptor RXR-alpha (Homo sapiens) (P19793 whole entry, looked up, the tested form may be a part): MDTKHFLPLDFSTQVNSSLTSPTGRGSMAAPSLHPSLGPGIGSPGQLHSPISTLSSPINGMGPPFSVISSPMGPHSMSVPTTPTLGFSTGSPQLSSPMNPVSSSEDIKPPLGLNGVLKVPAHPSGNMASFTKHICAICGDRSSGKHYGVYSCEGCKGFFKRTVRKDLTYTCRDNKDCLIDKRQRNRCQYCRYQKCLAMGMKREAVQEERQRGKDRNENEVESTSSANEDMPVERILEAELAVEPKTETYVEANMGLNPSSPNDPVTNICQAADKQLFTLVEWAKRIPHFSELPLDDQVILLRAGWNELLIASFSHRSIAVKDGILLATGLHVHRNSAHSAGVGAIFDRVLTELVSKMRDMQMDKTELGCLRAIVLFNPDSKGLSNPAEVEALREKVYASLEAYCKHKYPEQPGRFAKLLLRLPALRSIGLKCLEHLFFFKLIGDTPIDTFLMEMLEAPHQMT

CC(c1ccc(O)cc1)(c1ccc(O)cc1)c1ccc(O)cc1
active: [1] 3.62 µM | [2] 2.96 µM
inactive: [3] | [4] | [5]

C=CC(=O)NCNC(=O)C=C
not listed: [8] | [9]
inactive: all other assays above

Oc1ccc(C(c2ccc(O)cc2)(C(F)(F)F)C(F)(F)F)cc1
inactive: [3] | [7] | [4] | [5]

CCC(C)(c1ccc(O)cc1)c1ccc(O)cc1
inactive: [8] | [9] | [3] | [7] | [4] | [5]
active: [2] 213 nM [middle of 5 runs] | [8] 12.1 µM | [9] 30.2 µM and 32.2 µM | [3] 30.8 µM and 67 µM and 68.3 µM | [7] 92.5 µM and 87.7 µM

Cc1cc(O)ccc1Cl
active: [6] 52.5 µM | [9] 34.7 µM
not listed: [1]
inactive: all other assays above

C[C@]12CCC(=O)C=C1CC[C@@H]1[C@@H]2CC[C@@]2(C)[C@H]1CC[C@]2(C)O
inactive: [1] | [2] | [8] | [9] | [3] | [7] | [4] | [5]
active: [8] 16.1 µM and 16.7 µM and 11.7 µM | [9] 23.5 µM and 27.9 µM and 33.2 µM

CCCCCCCCCC[N+](C)(C)CCCCCCCCCC
active: [1] 17.1 µM | [2] 16.1 µM
inactive: [8] | [9] | [4] | [5]

CC#Cc1cc(C)nc(Nc2ccccc2)n1
not listed: [8] | [9]
inactive: all other assays above

CC(C)C(=O)OCC(C)(C)C(OC(=O)C(C)C)C(C)C (stereo not drawn)
not listed: [3] | [8] | [9]
inactive: all other assays above

CCOCCOC(C)=O
inactive: [1] | [2] | [3] | [4] | [5]

Clc1ccc(C(c2ccccc2Cl)C(Cl)(Cl)Cl)cc1 (stereo not drawn)
inactive: [7] | [4] | [5]
active: [6] 2.14 µM and 2.1 µM and 2.35 µM | [3] 54.9 µM and 58.4 µM and 63.9 µM | [7] 59.9 µM

CCC(C)(CC)c1cc(NC(=O)c2c(OC)cccc2OC)on1
inactive: [6] | [3] | [7] | [4] | [5]

CCOP(=S)(OCC)SCSC(C)(C)C
not listed: [6] | [8] | [9]
inactive: all other assays above

CCCCCCOC(=O)c1ccccc1C(=O)OCCCCCC
not listed: [6] | [8] | [9]
inactive: all other assays above

CC(C)(c1ccccc1)c1ccc(O)cc1
inactive: [4] | [5]
active: [6] 2 µM and 11.9 µM and 2.17 µM | [1] 770 nM and 897 nM and 861 nM | [2] 633 nM and 791 nM and 967 nM

Sc1ccccc1
inactive: [1] | [2]

O=C(NC(=O)c1cc(F)c(F)cc1Cl)Nc1cc(F)ccc1N1CCC(C(=O)O)CC1
not listed: [6] | [8] | [9]
inactive: all other assays above

ClC1=C(Cl)[C@]2(Cl)[C@@H]3[C@H]4C[C@H]([C@@H]5O[C@H]45)[C@@H]3[C@@]1(Cl)C2(Cl)Cl
inactive: [1] | [3] | [7] | [4] | [5]

O=S(=O)(O)C(F)(F)C(F)(F)C(F)(F)C(F)(F)C(F)(F)C(F)(F)F
not listed: [6] | [8]
inactive: all other assays above

ClC1=C(Cl)[C@]2(Cl)[C@@H]3[C@@H]4C[C@@H]([C@H]5O[C@@H]45)[C@@H]3[C@@]1(Cl)C2(Cl)Cl
active: [3] 77.7 µM and 81.5 µM
inactive: [1] | [2] | [7] | [4] | [5]
